M1 PAM: human M1 muscarinic receptor positive allosteric modulators, primary screen, CHO-K1 cells, Fluo-8 calcium fluorescence, 1536-well. Muscarinic acetylcholine receptor M1 (Homo sapiens), P11229. CHO-K1 hM1, ACh EC20; 0% = ACh EC20, 100% = maximal ACh. activation, % at 3 µM. 360,000 tested, 0.088% active. AID 588819, 2011; in the data active = activation above about 19%, passing the limit was not always enough
Target sequence (P11229 whole entry, looked up): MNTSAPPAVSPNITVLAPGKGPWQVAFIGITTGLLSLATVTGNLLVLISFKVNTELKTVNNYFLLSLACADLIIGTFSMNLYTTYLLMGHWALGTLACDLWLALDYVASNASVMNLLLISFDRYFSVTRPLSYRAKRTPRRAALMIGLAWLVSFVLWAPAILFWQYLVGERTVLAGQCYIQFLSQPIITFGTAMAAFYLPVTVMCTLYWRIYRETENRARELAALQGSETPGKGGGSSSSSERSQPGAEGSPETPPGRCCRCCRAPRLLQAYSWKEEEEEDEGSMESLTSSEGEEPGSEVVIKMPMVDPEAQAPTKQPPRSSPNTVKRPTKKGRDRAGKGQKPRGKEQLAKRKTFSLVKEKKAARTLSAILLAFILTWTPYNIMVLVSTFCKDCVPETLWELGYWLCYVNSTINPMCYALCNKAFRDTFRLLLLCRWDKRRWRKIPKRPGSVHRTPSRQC
CHRM1 agonist: human M1 muscarinic receptor agonists, primary screen, Fluo-8 calcium fluorescence, CHO-K1 cells, HTS; Muscarinic acetylcholine receptor M1 (Homo sapiens), P11229; CHO-K1 hM1, agonist mode; 0% DMSO, 100% acetylcholine EC100; activation, % at 3 µM; 360,000 tested, 0.33% active; AID 588814, 2011;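 active = activation above the run's mean compound activation plus 3 SD, cut at about 16% in these data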;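 also: peak over basal fluorescence ratio within a 140 s kinetic read after compound addition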
CHO-K1 Ca ag: counter-screen for M1 agonists: effect in parental CHO-K1 cells; AID 602248, 2012; 360,000 tested, 0.48% active; Fluo-8 calcium fluorescence; scaled to maximal ATP response, vehicle zero; activation, % at 3 µM; in the data active = activation above about 15%;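 also: untransfected CHO-K1 host cells lacking M1 receptor as counterscreen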
CHO-K1 Ca PAM: nonselective calcium activators in parental CHO-K1 cells, primary screen, counter-screen for M1 PAM project, cell-based, Fluo-8 calcium fluorescence, full deck, 1536-well | ATP EC20; 0% at ATP EC20, 100% at ATP max | AID 602247, 2012 | 360,000 tested, 0.02% active | activation, % at 3 µM;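 active = activation above the run cutoff, the mean activation of all test compounds plus 3 SD, cut at about 40% in these data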;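 also: peak over basal fluorescence ratio in a 140 s read after ATP addition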
CHO-K1 Ca antag: nonselective inhibitor or artifact in parental CHO-K1 cells; AID 602250; inhibition, % at 3 µM; ATP-induced calcium, Fluo-8 fluorescence; 360,000 tested, 0.6% active;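 active = inhibition above a per-plate cutoff, the plate's mean sample inhibition plus 3 SD, cut at about 24% in these data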;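 also: 0% = DMSO plus EC80 ATP and 100% = DMSO alone without ATP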
CHRM1 antagonist: human M1 muscarinic receptor antagonists, primary screen, CHO-K1 cells, Fluo-8 calcium fluorescence, 1536-well | 360,000 tested, 1.3% active | CHO-K1 hM1, ACh EC80 antagonist | inhibition, % at 3 µM | Muscarinic acetylcholine receptor M1 (Homo sapiens), P11229 | AID 588852, 2011;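 active = percent inhibition above its own plate's cutoff, namely the mean of that plate's compound wells plus 3 SD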;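 also: peak over basal fluorescence ratio during 140 s after agonist addition; 0% = ACh EC80 plus DMSO and 100% = DMSO alone without agonist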
* = called active by the depositor. This is a sample that favours compounds with a hit; in the whole collection about 2.3% have one here.

SMILES	M1 PAM	CHRM1 agonist	CHO-K1 Ca ag	CHO-K1 Ca PAM	CHO-K1 Ca antag	CHRM1 antagonist
Cc1ccc(NC(=O)c2ccc([N+](=O)[O-])cc2Cl)nc1	4	-4	0	18	-6	-10
Cc1[nH]c2ccccc2c1C(=O)CN1C(=O)NC2(CC(C)CC(C)(C)C2)C1=O (stereo not given)	-2	10	35*	11	8	12
O=C(O)CCC(=O)Nc1ccc(S(=O)(=O)N2CCCC2)cc1	3	1	0	-7	25*	1
O=C(Cc1csc(NC(=O)Nc2cccc(Cl)c2)n1)NCc1ccccn1	-2	1	8	5	-2	2
Oc1ccc(Cl)cc1C1=NNC(c2cccs2)C1 (stereo not given)	0	-1	1	10	1	0
CCCc1cc(=O)[nH]c2nnc(SCC(=O)Nc3cccc(NC(C)=O)c3)n12	16	20*	0	-23	11	2
Cc1ccc(NC(=O)CNC(=O)c2cccc(C)c2)nc1	0	21*	0	11	3	-7
CCN(CC)CCC(=O)N1c2ccccc2Sc2ccc(Cl)cc21	-26	-7	1	12	2	100*
CCCN1C(=O)S/C(=C/c2ccc(N3CCOCC3)o2)C1=O	-4	18*	8	15	3	7
CCOC(=O)c1sc(NC(=O)C2CC(=O)N(c3ccc(OCC)cc3)C2)nc1C (stereo not given)	5	-6	2	-4	-7	-3
CC(C)N(C)Cc1nnnn1CC(=O)NCCc1cccc(C(F)(F)F)c1	8	-1	1	-15	23	-9
CC(C)OC(=O)NCCOC(=O)Nc1ccc(Cl)c(Cl)c1	-4	1	6	8	17	22
Cn1cnc2c1c(=O)n(Cc1ccccc1)c(=O)n2C	11	-2	1	12	-4	-8
C/C(=N\OC(=O)C1CC1)C1CC1c1ccc(F)cc1 (stereo not given)	-1	-8	-1	-6	9	8
COc1ccc(C(CNC(=O)c2ccc(Cl)c(S(=O)(=O)N3CCCC3)c2)N2CCCC2)cc1 (stereo not given)	4	-8	0	7	-12	-5
Cc1csc(NC(=O)CSc2nnc(-c3ccoc3C)o2)n1	6	-1	0	13	-7	-13
CC1=C(C(=O)N(C)C)CC(CC(=O)NCCCCc2ccccc2)C(=O)N1Cc1ccc(F)cc1 (stereo not given)	-15	35*	0	-3	20	8
NC(CC(=O)NC(c1ccccc1)(c1ccccc1)c1ccccc1)C(=O)O (stereo not given)	9	-6	0	7	3	-7
O=[N+]([O-])c1cccc(NC(=S)NCCc2ccccc2)c1	-12	-1	12	-10	31*	8
CS(=O)(=O)Nc1ccc(C2=NN(C(=O)c3ccco3)C(c3cccc(F)c3)C2)cc1 (stereo not given)	12	-2	16*	23	6	-1
CN(C)CCOc1cccc(Cl)c1	6	-8	19*	26	-5	-5
CC(=O)c1cn(CC(=O)Nc2ccccc2C(F)(F)F)c2ccccc12	3	3	1	-23	27*	-5
OC(COc1cccc2ccccc12)CN1CCN(c2cccc(Cl)c2)CC1 (stereo not given)	6	-2	21*	-9	9	-16
Cc1ccccc1Sc1ccc(N)cn1	-26	-4	4	2	-1	59*
O=C1CSC(c2ccccc2)N1CC(O)c1ccc([N+](=O)[O-])cc1 (stereo not given)	4	-5	4	20	-9	-1
SMILES	M1 PAM	CHRM1 agonist	CHO-K1 Ca ag	CHO-K1 Ca PAM	CHO-K1 Ca antag	CHRM1 antagonist
Nc1cc(=O)[nH]n1C1CCN(c2ccccc2)CC1	3	0	-1	-5	26*	-5
CCN(CC)c1ccc2cc(-c3nnc(-c4ccncc4)o3)c(=O)oc2c1	-4	22*	19*	16	5	8
CCOC(=O)c1oc2ccc(CNC3CCCCC3)c(Cl)c2c1C	-36	-11	1	0	-2	76*
CSc1n[nH]c(=O)n1C1CCCCC1	-1	-6	18*	1	1	4
C=CCNC(=S)Nc1ccc(Cl)cc1F	1	-4	16*	8	8	7
O=C1Nc2cc(C(=O)N3CCOCC3)ccc2S/C1=C/c1ccccc1F	0	-2	3	18	-18	-12
CN(C(=O)COC(=O)c1ccc(CN2CCCC2=O)cc1)c1ccccc1	-29	-8	1	0	-15	68*
CCN(CCc1ccccc1)c1ccc2c(c1)C1CC2CCN1C(=O)OCc1ccccc1 (stereo not given)	11	-2	0	8	-1	-15
CCOC(=O)N1CCC(NC(=O)c2cc(S(=O)(=O)N3CCCC3)cn2C)CC1	2	-1	0	-8	26*	2
CCOc1cc(/C=C2\SC(=S)N(NS(=O)(=O)c3ccccc3)C2=O)ccc1O	-9	2	10	-1	6	13
C=CCNc1nc(Cl)nc(Nc2cc(Cl)ccc2OC)n1	0	-3	1	0	-2	-3
COc1ccc(-c2noc(N3CCC(C(=O)Nc4cccc(OC)c4)CC3)n2)cc1	10	1	3	15	-6	-9
Cc1ccc([N+](=O)[O-])cc1NC(=O)Nc1cccc(F)c1	-21	4	13	-22	26*	34
CC(C)(C)c1ccc(C(=O)N2CCC(=O)N(C(COCc3ccccc3)Cc3ccccc3)CC2)cc1 (stereo not given)	-22	-5	2	-13	-1	33*
O=C(O)c1nccnc1C(=O)Nc1ccccc1-c1ccccc1	13	1	0	-4	-3	-9
CC(=O)Nc1cccc(C(=O)OCC(=O)NC2CCCCCCC2)c1	-4	1	15*	-10	-14	5
Cc1nc2nc(SCc3ccccc3)[nH]n2c(=O)c1CCC(C)C	10	0	5	3	-4	-14
CC(C)(C)C(=O)NC(=S)NNC(=O)C(c1ccccc1)c1ccccc1	-24	114*	107*	-32	47*	91*
NC(=O)c1cccnc1Oc1ccccc1	18	-2	0	-15	4	-13
CC1CCC(C(C)C)C(OC(=O)CSc2nnc(N)s2)C1 (stereo not given)	2	-3	0	10	-3	-9
